Legend:
Test in all cases: log2 ratio of Biotin-Ahx-Ub-VS probe labelling (fragment/DMSO); higher = less target engagement (more negative = stronger competition), active = hit call of the paper (q ≤ 0.05, log2 ratio ≤ -1)
Details in all cases: compound concentration: 200 uM; treatment time: 3 h
USP34 = USP34 (UniProt Q70CQ2)
Procedure, shortened: (§1)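 Using Biotin-Ahx-Ub-VS at 0.5 µM final for 1 h, DUBs were labelled in HEK293T lysate (495 µg per sample) that had first been treated in triplicate with fragment at 200 µM or vehicle for 3 h. NeutrAvidin enrichment, LysC and trypsin digestion and diaPASEF LC-MS/MS followed. Spectronaut label-free quantities were global-median-normalised. Values are average log2 fragment/vehicle ratios by unpaired t-test, using proteins with ≥2 unique peptides.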

USP36 = target: T1, USP36 (UniProt Q9P275)
T1 sequence (whole entry): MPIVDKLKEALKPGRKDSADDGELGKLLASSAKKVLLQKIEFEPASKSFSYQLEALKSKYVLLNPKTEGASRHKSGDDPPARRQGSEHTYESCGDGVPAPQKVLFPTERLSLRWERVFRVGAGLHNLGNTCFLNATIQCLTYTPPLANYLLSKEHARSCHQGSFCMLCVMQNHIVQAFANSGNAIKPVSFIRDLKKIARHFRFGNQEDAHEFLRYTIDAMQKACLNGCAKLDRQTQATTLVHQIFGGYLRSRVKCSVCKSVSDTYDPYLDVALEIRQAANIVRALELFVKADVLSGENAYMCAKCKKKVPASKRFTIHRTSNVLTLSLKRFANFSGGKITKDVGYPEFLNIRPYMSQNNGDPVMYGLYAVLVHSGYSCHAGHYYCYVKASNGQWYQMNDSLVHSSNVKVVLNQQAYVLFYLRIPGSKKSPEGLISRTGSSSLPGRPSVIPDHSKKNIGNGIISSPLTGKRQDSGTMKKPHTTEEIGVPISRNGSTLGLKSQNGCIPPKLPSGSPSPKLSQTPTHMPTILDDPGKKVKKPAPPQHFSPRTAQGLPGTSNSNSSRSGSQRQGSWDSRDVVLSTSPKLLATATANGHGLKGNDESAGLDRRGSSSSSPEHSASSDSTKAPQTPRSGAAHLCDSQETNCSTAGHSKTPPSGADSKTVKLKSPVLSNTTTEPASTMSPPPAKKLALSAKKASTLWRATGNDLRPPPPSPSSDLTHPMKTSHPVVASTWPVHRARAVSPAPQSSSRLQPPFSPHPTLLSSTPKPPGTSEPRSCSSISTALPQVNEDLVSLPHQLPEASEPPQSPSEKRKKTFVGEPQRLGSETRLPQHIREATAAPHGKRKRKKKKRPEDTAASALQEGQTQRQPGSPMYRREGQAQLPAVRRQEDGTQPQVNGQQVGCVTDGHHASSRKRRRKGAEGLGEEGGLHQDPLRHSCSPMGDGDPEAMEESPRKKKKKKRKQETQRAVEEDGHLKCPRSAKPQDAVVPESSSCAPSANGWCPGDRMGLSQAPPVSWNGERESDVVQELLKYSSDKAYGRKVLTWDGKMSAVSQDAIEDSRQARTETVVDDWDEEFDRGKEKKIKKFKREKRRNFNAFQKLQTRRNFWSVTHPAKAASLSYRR
Procedure, shortened: as §1

USP38 = target: T2, USP38 (UniProt Q8NB14)
T2 sequence (whole entry): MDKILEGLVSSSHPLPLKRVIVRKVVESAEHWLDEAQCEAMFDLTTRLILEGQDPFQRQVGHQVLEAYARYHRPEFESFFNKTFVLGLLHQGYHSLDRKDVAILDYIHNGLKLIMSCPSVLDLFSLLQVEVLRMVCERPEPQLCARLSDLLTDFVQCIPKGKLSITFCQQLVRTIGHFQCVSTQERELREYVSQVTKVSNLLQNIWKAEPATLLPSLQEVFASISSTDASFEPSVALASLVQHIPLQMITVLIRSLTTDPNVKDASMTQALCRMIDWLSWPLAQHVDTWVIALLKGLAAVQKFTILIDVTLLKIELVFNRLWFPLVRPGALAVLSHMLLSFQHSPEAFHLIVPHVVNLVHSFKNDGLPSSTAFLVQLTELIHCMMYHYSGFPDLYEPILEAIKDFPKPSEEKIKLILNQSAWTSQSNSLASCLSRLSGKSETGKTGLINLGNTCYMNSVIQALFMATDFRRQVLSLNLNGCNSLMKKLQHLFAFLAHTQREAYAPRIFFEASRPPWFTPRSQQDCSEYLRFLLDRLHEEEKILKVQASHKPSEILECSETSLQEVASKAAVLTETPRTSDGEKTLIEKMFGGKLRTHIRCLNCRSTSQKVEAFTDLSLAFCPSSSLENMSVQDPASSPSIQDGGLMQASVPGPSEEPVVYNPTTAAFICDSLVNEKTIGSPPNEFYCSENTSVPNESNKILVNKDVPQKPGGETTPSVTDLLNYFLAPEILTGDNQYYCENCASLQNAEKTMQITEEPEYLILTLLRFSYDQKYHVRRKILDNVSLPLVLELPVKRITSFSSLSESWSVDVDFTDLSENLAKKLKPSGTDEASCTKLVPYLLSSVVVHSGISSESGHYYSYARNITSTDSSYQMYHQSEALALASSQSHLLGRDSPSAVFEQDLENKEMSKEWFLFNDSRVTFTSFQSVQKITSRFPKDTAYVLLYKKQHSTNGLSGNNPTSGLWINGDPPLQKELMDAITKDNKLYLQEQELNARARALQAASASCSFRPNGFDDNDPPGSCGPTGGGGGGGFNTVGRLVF
Procedure, shortened: as §1

USP39 = target: T3, USP39 (UniProt Q53GS9)
T3 sequence (whole entry): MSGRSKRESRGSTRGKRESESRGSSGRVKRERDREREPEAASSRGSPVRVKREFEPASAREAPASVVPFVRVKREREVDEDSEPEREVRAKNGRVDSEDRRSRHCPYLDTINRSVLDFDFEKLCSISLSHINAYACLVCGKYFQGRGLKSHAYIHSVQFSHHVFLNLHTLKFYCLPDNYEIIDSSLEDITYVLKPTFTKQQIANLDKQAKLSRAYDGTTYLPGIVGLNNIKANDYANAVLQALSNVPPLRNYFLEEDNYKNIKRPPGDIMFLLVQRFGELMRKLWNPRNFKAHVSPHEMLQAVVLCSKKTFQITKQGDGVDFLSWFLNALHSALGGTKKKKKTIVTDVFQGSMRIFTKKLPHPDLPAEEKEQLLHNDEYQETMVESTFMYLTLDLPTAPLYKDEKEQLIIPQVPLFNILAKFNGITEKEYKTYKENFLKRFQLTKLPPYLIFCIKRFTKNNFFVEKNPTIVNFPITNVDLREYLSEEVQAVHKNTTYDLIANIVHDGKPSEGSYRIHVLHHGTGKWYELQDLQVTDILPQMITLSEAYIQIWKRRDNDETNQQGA
Procedure, shortened: as §1

USP4 = target: T4, USP4 (UniProt Q13107)
T4 sequence (whole entry): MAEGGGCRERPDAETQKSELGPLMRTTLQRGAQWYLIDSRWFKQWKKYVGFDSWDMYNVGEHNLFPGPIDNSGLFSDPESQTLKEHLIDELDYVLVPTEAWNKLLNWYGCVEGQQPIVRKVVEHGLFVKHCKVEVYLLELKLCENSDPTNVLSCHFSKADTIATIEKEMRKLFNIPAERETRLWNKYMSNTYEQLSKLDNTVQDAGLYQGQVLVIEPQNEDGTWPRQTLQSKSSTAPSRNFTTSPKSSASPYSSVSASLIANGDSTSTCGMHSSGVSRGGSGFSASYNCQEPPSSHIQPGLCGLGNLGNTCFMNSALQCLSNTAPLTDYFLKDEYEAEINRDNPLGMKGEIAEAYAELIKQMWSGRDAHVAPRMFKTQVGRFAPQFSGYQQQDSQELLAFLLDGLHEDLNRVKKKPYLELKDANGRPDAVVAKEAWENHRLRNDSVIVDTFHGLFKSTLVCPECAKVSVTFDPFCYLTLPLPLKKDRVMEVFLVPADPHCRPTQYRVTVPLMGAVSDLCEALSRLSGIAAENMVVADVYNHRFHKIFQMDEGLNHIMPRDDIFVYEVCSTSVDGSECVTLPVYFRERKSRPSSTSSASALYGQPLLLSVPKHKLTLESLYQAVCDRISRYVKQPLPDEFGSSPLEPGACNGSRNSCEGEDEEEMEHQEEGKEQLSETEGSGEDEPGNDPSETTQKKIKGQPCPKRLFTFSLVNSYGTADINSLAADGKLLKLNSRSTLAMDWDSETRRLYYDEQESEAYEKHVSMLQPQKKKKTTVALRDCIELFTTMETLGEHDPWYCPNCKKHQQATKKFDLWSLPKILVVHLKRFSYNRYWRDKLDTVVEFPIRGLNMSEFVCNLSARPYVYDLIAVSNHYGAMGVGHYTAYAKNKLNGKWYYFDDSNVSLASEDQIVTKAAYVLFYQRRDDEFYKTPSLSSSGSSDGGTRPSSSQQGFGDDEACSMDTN
Procedure, shortened: as §1

Measured: log2 ratio of Biotin-Ahx-Ub-VS probe labelling

Sequence of USP34 (Q70CQ2 whole entry, the tested form may be a part): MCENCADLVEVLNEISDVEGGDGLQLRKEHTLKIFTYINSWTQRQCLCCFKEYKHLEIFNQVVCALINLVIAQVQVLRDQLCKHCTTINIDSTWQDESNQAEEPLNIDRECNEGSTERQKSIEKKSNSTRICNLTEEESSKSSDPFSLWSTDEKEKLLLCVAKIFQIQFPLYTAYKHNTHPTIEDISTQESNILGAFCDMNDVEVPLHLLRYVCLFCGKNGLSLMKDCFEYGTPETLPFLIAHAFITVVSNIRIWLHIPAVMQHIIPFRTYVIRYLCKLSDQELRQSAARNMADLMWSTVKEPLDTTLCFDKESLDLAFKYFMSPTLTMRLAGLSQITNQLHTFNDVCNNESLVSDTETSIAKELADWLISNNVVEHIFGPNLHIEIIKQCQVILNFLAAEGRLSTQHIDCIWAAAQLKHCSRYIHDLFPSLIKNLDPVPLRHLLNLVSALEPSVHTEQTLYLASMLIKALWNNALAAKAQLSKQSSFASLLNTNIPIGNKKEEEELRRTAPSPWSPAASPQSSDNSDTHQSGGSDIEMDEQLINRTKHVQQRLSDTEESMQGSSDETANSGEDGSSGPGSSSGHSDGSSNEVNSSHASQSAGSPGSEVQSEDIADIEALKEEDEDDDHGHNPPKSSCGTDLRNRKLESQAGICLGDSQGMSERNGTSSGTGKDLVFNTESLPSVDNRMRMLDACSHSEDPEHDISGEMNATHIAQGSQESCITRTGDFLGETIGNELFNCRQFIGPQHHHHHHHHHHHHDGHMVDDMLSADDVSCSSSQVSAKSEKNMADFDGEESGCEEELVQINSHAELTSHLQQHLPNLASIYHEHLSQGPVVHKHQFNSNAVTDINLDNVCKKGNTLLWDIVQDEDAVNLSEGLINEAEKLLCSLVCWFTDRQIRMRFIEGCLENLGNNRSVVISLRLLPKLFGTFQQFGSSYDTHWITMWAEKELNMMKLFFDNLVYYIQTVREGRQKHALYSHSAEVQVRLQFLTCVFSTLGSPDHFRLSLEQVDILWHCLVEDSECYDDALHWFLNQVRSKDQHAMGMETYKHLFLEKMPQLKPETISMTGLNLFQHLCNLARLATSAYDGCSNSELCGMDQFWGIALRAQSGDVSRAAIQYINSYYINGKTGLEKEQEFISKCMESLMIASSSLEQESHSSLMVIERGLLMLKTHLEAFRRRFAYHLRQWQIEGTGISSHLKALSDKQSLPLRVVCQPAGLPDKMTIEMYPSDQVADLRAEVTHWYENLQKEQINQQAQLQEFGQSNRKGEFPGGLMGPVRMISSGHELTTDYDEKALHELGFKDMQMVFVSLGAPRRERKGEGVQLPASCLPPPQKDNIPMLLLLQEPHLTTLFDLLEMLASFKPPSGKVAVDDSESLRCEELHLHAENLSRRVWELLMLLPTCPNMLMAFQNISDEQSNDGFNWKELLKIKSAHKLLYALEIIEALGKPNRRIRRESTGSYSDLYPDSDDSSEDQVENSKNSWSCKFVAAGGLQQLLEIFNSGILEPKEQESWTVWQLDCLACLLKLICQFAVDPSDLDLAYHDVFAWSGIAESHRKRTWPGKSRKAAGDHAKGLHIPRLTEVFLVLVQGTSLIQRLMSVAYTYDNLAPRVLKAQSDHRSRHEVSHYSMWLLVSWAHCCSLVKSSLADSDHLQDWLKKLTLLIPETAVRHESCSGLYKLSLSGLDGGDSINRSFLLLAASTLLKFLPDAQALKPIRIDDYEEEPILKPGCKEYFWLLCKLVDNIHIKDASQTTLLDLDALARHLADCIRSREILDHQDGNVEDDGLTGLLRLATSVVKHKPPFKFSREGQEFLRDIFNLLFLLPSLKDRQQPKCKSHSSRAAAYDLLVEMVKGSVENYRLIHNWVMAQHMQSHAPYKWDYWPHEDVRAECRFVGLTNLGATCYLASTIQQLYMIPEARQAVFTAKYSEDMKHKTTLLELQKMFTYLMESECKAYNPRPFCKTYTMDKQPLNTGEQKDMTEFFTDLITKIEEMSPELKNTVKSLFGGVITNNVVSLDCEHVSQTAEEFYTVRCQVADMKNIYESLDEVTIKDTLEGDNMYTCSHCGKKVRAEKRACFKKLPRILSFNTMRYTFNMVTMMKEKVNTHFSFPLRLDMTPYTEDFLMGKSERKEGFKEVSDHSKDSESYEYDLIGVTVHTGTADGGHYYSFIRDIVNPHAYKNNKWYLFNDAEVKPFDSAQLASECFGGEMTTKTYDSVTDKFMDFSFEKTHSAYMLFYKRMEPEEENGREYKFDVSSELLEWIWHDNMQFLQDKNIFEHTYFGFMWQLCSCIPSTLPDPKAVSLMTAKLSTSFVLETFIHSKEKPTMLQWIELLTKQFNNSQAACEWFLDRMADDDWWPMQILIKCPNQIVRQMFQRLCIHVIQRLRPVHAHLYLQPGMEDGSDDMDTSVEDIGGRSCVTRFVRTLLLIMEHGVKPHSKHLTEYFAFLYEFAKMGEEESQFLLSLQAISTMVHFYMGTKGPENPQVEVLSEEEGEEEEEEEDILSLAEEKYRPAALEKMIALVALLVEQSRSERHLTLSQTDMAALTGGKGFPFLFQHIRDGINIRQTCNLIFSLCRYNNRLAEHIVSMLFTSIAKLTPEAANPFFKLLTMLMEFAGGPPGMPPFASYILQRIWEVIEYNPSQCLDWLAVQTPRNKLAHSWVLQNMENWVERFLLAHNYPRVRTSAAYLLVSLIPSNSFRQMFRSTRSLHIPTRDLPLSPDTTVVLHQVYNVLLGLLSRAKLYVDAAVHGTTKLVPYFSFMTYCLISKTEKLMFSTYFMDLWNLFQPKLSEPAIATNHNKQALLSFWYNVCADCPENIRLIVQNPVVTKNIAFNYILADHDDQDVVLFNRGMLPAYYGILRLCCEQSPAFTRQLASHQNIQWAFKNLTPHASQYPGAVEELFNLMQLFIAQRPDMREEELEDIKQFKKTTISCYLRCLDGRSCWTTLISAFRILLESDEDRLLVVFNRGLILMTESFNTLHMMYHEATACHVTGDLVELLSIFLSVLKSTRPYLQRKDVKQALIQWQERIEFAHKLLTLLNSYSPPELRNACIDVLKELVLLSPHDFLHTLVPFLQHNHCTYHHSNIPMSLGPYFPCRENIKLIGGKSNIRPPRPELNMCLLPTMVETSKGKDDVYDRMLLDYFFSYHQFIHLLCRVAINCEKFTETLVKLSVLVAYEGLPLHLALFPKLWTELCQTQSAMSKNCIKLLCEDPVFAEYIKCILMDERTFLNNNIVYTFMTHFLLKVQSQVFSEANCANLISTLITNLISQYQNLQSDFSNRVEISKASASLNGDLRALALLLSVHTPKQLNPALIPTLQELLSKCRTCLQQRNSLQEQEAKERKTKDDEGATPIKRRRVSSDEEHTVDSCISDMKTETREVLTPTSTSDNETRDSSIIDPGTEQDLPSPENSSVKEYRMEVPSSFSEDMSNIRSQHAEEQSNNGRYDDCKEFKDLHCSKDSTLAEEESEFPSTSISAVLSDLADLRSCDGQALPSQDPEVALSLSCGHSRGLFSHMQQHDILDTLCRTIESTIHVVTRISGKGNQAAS

O=C(CCl)N1CCC(C(O)c2ccc(F)cc2)CC1 (stereo not given)
inactive: USP34 -0.0791 | USP36 0.299 | USP38 0.282 | USP39 0.453 | USP4 0.032

Reference: the supplement of paper PMC11732987, “Enantioselective OTUD7B fragment discovery through chemoproteomics screening and high-throughput optimisation” (Communications Chemistry, 2025)
